# ELG1 repair inh – ELG1-dependent DNA repair inhibition | actives 2.3% (n = 330,000) | AID 504467 | HEK293T ELG1-luciferase reporter, luminescence, 16 h; DNA damage induced by 5-fluorouridine | Potency, µM (top dose mostly 46.1 µM), for the others: at the highest dose activity change, negative = inhibition, usual class: inhibitors; further: potency means the concentration at half of the fitted maximal effect; nearly all actives have a fitted effect of over 55% in size
#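 Cells (2,000 per well) received 5-fluorouridine plus test compound or DMSO and were incubated 16 hr at 37 °C, 5% CO2. Luciferase activity was read by luminescence 30 min after ONE-Glo addition; signal suppression marked inhibition of damage-induced ELG1 function.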
# DT40 TDP1 no CPT – qHTS for Inhibitors of human tyrosyl-DNA phosphodiesterase 1 (TDP1): qHTS in cells in absence of CPT. Potency, µM (highest dose often 46.2 µM), for inactives: top-dose activity change, negative = growth inhibition, most hits filed as inhibitors. DT40 Tdp1-/- hTDP1 cells, no CPT, ATP luminescence, 48 h. actives 15% (n = 420,000); further: potency means the concentration at half of the fitted maximal effect; nearly all actives have a fitted effect of over 55% in size
#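 Chicken DT40 Tdp1-/- cells stably complemented with human TDP1 were seeded at 400 cells/well with DMSO in place of 20 nM camptothecin. After compound pinning, cells grew at least 48 hr at 37 °C; viability read by CellTiter-Glo luminescence.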
# IL-1B inflam inh – inhibitors of inflammasome signaling (IL-1 beta secretion); THP-1 LPS/ATP IL-1B secretion, AlphaLISA, 16 h; hits give low values; activity change, % at 57.5 µM; actives 4.7% (n = 360,000); in the data active means activity change below about -50%; inconclusive means mostly about -30% to -49%
#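 THP-1 cells pretreated 1 hr with compounds (up to 57.5 uM final), then stimulated with LPS (250 ng/mL final) plus ATP (1.25 mM final); secreted IL-1B measured by AlphaLISA after 16 hr, decreased signal indicating inhibition.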
# Giardia killer – kills Giardia lamblia; AID 540267; actives 0.15% (n = 340,000); activity change, % at 7.66 µM, hits read low; Giardia lamblia trophozoite viability; in the data active means activity change below about -80%; inconclusive means between about -30% and that limit;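 further: parasites exposed to compound for two days anaerobically before the ATP read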
#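 Anaerobic 48 hrs incubation at 37 deg C of 100 trophozoites/well with test compounds; ATPLite 1-Step luminescence, 15-30 min RT, reports cellular ATP as viability.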
# DT40 TDP1 CPT – DT40-hTDP1 cell growth loss with CPT | chicken DT40 Tdp1-/-;hTDP1 cells + 20 nM CPT, ATP luminescence, 48 h | Potency, µM (top dose mostly 46.2 µM), without a hit: at the highest dose activity change, negative = growth inhibition, most hits filed as inhibitors | actives 12% (n = 420,000) | AID 686979; further: potency means the concentration at half of the fitted maximal effect; nearly all actives have a fitted effect of over 55% in size
#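 Cell growth measured by CellTiter-Glo luminescence after a minimum 48 h, 37 C compound exposure with 20 nM CPT in Tdp1-knockout DT40 cells stably expressing hTDP1, seeded 400/well; qHTS titration format.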
# TDP1 inh – TDP1 (human) enzyme inhibition; Q9NUW8; recombinant TDP1, AlphaScreen DNA substrate cleavage; Potency, µM (doses to about 130 µM), inactives show top-dose activity change, negative = inhibition, most hits filed as inhibitors; actives 0.28% (n = 350,000); AID 485290; further: potency means the concentration at half of the fitted maximal effect; nearly all actives have a fitted effect of over 40% in size
# Target sequence (Q9NUW8 whole entry, looked up): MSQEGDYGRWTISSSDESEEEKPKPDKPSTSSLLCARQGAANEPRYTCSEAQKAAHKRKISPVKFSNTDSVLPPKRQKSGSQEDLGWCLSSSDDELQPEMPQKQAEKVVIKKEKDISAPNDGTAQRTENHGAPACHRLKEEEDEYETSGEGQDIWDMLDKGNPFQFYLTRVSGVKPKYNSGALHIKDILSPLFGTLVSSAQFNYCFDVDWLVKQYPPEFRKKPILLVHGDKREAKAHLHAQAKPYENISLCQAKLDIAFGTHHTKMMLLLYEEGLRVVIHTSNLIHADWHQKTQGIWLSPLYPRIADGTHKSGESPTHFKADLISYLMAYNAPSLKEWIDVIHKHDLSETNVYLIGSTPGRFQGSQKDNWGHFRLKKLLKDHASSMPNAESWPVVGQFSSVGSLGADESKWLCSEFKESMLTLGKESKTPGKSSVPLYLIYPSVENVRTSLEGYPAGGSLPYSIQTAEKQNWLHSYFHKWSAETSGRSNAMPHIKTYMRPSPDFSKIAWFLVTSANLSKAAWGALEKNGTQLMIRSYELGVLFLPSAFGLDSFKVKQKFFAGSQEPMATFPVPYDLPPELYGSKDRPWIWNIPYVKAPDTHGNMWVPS
#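 Recombinant human Tdp1 (E. coli-expressed, 1 nM final) preincubated with compounds 15 min at room temperature, then 5'-biotin/3'-phosphotyrosine-FITC DNA substrate (15 nM final) added for 5 min. AlphaScreen beads (10 ug/ml final) added 10 min; cleavage lowers signal.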
# Active calls of the source: *; ? = inconclusive; / = no result shown; [ ] = remark or other dose. Sampled rows, rich in hits. Any-hit rate of the full collection: about 19%. Unless noted, the call rests on the fitted dose curve; in most records, active means well fitted curve in the direction sought with a large enough effect; inconclusive means small, poorly fitted or top-dose-only effect, or another doubt; inactive means no such curve, though single readings can be large; an effect the other way counts as inactive or inconclusive. On the % scale 0 is the no-effect control and ±100 the full control effect.
SMILES,ELG1 repair inh,DT40 TDP1 no CPT,IL-1B inflam inh,Giardia killer,DT40 TDP1 CPT,TDP1 inh
CCc1ccc(N2CC(C(=O)N3CCN(c4ccc([N+](=O)[O-])cc4)CC3)CC2=O)cc1 (stereo not given),/,-21%,-6,/,-32%,/
CCOC(=O)c1[nH]c2ccccc2c1NC(=O)c1ccc(S(=O)(=O)N2CCCCC2)cc1,-12%,23µM*,13,-6,?,-1%
Cc1ccc(NC(=S)NC2CCN(Cc3ccccc3)CC2)cc1C,?,26µM*,-20,-15,?,5%
O=C(Nc1ccc(F)c(Cl)c1)c1cc(S(=O)(=O)N2CCCc3ccccc32)ccc1F,/,15µM*,/,/,13µM*,0%
N#CCCN(C(=O)COc1ccc(C#N)cc1)c1ccc(F)cc1,-7%,-10%,10,9,-16%,1%
Cc1ccc(N2CCN(C(=S)Nc3ccccc3C)CC2)cc1,?,0%,0,6,6%,/
CC1CCc2sc(C(=O)OCC(=O)NCc3ccc(F)cc3)cc2C1 (stereo not given),7%,15µM*,7,-5,21µM*,5%
CCOC(=O)c1c(C)oc2nc(C)nc(NCc3ccccc3Cl)c12,/,?,/,/,16µM*,4%
CC(=O)Nc1ccc(Oc2ccc(-c3noc(C)n3)cc2)cc1,/,-26%,-16,1,0%,9%
CCOc1ccc(NC(=O)CSC2=Nc3ccccc3C3=NC(CCC(=O)NCc4cccs4)C(=O)N23)cc1 (stereo not given),/,-13%,/,/,-2%,-4%
COc1ccccc1-c1cncc(NC(C)=O)n1,/,2%,24,/,-3%,/
CCOCCCn1c(SCC(=O)Nc2ccccc2OC)nc2ccccc2c1=O,?,16µM*,-1,3,?,1%
COc1ccc(Oc2ccc(/C=C/C(=O)c3ccc(O)cc3)cc2[N+](=O)[O-])cc1,?,15µM*,-100*,-7,?,11%
CC(=O)Nc1ccc(N=Nc2c(C)[nH]n(C(N)=S)c2=O)cc1,?,-13%,-7,-5,-16%,-5%
COc1ccc(N2CCC(CNC(=S)Nc3cccc(OC)c3)C2)cc1 (stereo not given),1%,/,/,/,/,9%
Cc1ccc(Cc2c(-c3ccc(Cl)cc3)nc3ccc(Br)cn23)cc1,/,26µM*,43,/,16µM*,/
CCOC(=O)c1ccc(NC(=O)CCn2c(=O)c3cccn3c3cccnc32)cc1,/,?,/,/,21µM*,0%
Nc1nonc1-c1nc2ccccc2n1CC(=O)Nc1cccc(Cl)c1Cl,/,5.8µM*,/,/,5.2µM*,-3%[12.3 µM]
COc1ccc(NC(=S)N(CCCN2CCCC2)Cc2cccn2Cc2ccc(Cl)cc2)cc1Cl,?,21µM*,-52*,22,15µM*,7%
CN(CC(=O)NCCc1ccccc1)CC(=O)Nc1cccc(F)c1,12%,-25%,0,23,-29%,0%
CN(CC(=O)Nc1ccc(N2CCOCC2)cc1)C(=O)CCc1cc(C(C)(C)C)c(O)c(C(C)(C)C)c1,5%,16µM*,-1,0,?,14%
CCc1c(C)nc2nncn2c1Nc1ccc(Cl)cc1,/,9.2µM*,/,/,?,5%
COC(=O)Cc1csc(Nc2ccc(F)c(Cl)c2)n1,-16%,2%,13,1,-21%,0%
CC(=C\c1ccccc1)/C=C1/SC(=S)N(CC(=O)O)C1=O,/,-14%,/,/,4%,/

# Screening results (PubChem BioAssay)
